According to PubChem BioAssay:

The molecules below were run against Fibroblast growth factor 10 (Homo sapiens) (UniProt O15520) (assay: compounds binding fibroblast growth factor 10 – biochemical, small-molecule microarray, 635 nm fluorescence, primary screen (AID 1102)). Details: FGF10 binding, fluorescence 635 nm, higher = more signal.
Fibroblast growth factor 10 (Homo sapiens), sequence (O15520 whole entry, looked up): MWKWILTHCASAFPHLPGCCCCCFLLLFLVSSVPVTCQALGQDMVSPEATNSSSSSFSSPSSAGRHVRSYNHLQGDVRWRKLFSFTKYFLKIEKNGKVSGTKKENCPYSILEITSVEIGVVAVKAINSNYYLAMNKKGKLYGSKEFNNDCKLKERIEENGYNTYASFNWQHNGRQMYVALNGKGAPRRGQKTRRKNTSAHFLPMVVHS

Compound | composite z-score
CC(C)(C)OC(=O)CC[C@]1(C(=O)NCCN2CCOCC2)N=C(c2ccc(OCCCO)cc2)O[C@H]1c1ccccc1 | -0.426
C=CC[C@@]12N=C(c3ccc(OCCCO)cc3)O[C@@H]1c1ccccc1N(CCS(=O)(=O)c1ccccc1)C2=O | 0.397
CCOC(=O)C[C@H]1[C@H](OC(=O)c2ccccc2-c2ccccc2)[C@@H](NC(=O)CC(C)C)c2cc(OCCCO)ccc2N1C(=O)c1ccc2ccccc2n1 | 0.513
COc1ccc(C(O)C2C=CC3C(=O)N(c4ccccc4)C(=O)C3N2Nc2ccccc2)cc1OCc1ccccc1 (stereo not drawn) | 1.21
NCCCCCNC(=O)[C@@H]1C[C@@H]2C(=O)N[C@@H](CCCCN)C(=O)N2[C@@H]1c1cccc(OCCO)c1 | 0.699
CCCCC(CC)C(O)C1C=CC2C(=O)N(c3ccccc3)C(=O)C2N1Nc1ccc([N+](=O)[O-])cc1 (stereo not drawn) | 1.01
CC(C)(C)OC(=O)CC[C@]1(C(=O)O)N=C(c2ccc(OCCCO)cc2)O[C@H]1c1ccccc1CN=[N+]=[N-] | 0.253
C=C(/C(=C/C[C@@H](OC(=O)c1ccncc1)c1ccccc1OCCO)c1cc(C(=O)OC)ccc1OC)C(C)C | 1.12
O=C1O[C@@H](c2ccccc2)[C@@H](c2ccccc2)N2[C@@H](c3ccccc3OCCO)[C@]3(C(=O)Nc4ccccc43)[C@@H](C(=O)NC[C@H](O)c3ccccc3)[C@H]12 | -0.369
COCCOC(=O)N1C(=O)[C@@]2(c3cc(C#CC4(O)CCCCCC4)ccc31)[C@H](c1ccccc1OCCO)N1[C@H](c3ccccc3)[C@H](c3ccccc3)OC(=O)[C@H]1[C@@H]2C(N)=O | 0.804
O=c1cccc(-c2cccc(Cl)c2)o1 | 0.227
COCCOC(=O)N1C(=O)[C@@]2(c3cc(C#CC4=CCCCC4)ccc31)[C@H](C(=O)N1CCN(c3ncccn3)CC1)[C@H]1C(=O)O[C@H](c3ccccc3)[C@H](c3ccccc3)N1[C@@H]2c1ccc(O)cc1 | 0.664
COCC(=C=CC[C@H](O)c1ccc(OCCO)cc1)C[C@H](O)COCc1ccccc1 | 0.605
C=C[C@@H](COC(C)=O)NS(=O)(=O)c1ccc(Br)cc1 | 0.172
O=C1C2C=CC(C(O)c3cc(C(F)(F)F)cc(C(F)(F)F)c3)N(Nc3ccc([N+](=O)[O-])cc3)C2C(=O)N1c1ccccc1 (stereo not drawn) | 0.902
CC(=O)NCCCC[C@@H]1NC(=O)[C@@H]2C[C@H](C(=O)O)[C@H](c3ccc(O)cc3)N2C1=O | -0.947
COCCOC(=O)N1C(=O)[C@@]2(c3cc(C#CC4=CCCCC4)ccc31)[C@H](c1ccc(O)cc1)N1[C@H](c3ccccc3)[C@H](c3ccccc3)OC(=O)[C@H]1[C@@H]2C(=O)Nc1nc2ccccc2s1 | 1.33
CC(C)CNC(=O)[C@@H]1c2ccccc2C(=O)N(Cc2cc(F)cc(C(F)(F)F)c2)[C@H]1c1ccc(CO)cc1 | 0.301
C=C(C(=O)CC[C@H](OC(C)=O)c1cccc(OCCO)c1)C(C)C | -0.924
O=C1O[C@@H](c2ccccc2)[C@@H](c2ccccc2)N2[C@@H](c3ccc(O)cc3)[C@]3(C(=O)Nc4ccc(C#CCCO)cc43)[C@@H](C(=O)NC[C@H](O)c3ccccc3)[C@H]12 | -1.01
CCCN1C(=O)[C@]2(Cc3ccccc3)N=C(c3ccc(OCCCO)cc3)O[C@@H]2c2ccccc21 | 1.24
C[C@H]1C2=C3C(CC[C@H]4C(OCc5ccc(F)cc5C(F)(F)F)OC[C@](C)([C@@H]34)N(C(=O)OC(C)(C)C)C2)C2COC(=O)OCC21 (stereo partly drawn) | 0.0151
O=C1c2ccccc2[C@](Cc2ccccc2I)(C(=O)NCCN2CCOCC2)[C@H](c2ccc(CO)cc2)N1Cc1ccccc1 | 0.712
COC(=O)[C@@]1(Cc2ccc(OC)cc2)[C@H]2c3cc(C(=O)N(C)C)n(Cc4nc5ccccc5[nH]4)c3C[C@H]2CN1C(=O)c1ccccc1 | 1.09
C[C@]1(C(=O)NC2CC2)c2ccccc2C(=O)N(Cc2ccc(OC(F)(F)F)cc2)[C@H]1c1ccc(CO)cc1 | -0.326
CN(C)CCCNC(=O)[C@@H]1c2ccccc2C(=O)N(CC23CC4CC(CC(C4)C2)C3)[C@H]1c1ccc(CO)cc1 | 1.17
CC1CC/C=C\[C@H]2OC34C=CCN(C(C)C)C(=O)[C@H]3N(CCCCCO)C(=O)[C@@H]4C2C(=O)O1 (stereo partly drawn) | -0.82
C=CCOC(=O)[C@H]1[C@@H]2C(=O)O[C@@H](c3ccccc3)[C@@H](c3ccccc3)N2[C@@H](c2ccc(OCCOC(=O)[C@H]3C[C@H]4C(=O)N[C@@H](Cc5ccccc5)C(=O)N4[C@H]3c3cccc(OCCO)c3)cc2)[C@]12C(=O)Nc1ccc(I)cc12 | 1.24
